According to PubChem BioAssay (EPA / NIEHS):
Inconclusive results are not listed. The source made the active and inactive calls. Rule for the calls, unless noted: active = hit-call score of the fitted dose curve at least 0.9, where 1 is the maximum; inactive = score below 0.9.

Experiments:
[1] = CCTE_Shafer_MEA_acute_spike_number: CCTE's Neural Acute Assay for Total Number of Spikes, Shafer Lab (AID 2284008)
How it was run: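 Using an adaptive detector set to 8x rms noise, spikes were counted in 40-min windows before and after compound addition (0.03-40 uM) to rat cortical networks at 37 C; the well-level change from baseline was analysed relative to DMSO.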

[2] = CCTE_Shafer_MEA_acute_firing_rate_mean: CCTE's Neural Acute Assay for Mean Firing Rate, Shafer Lab (AID 2284009);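 note: analyzed for loss of signal so actives lower firing rate relative to DMSO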
How it was run: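 Read-out: well-mean spike rate (spikes/recording length/electrodes), % change from 40 min pre-dose baseline to 40 min with compound. Rat cortical cultures, DIV 13 or 15, 37 C; 0.03-40 uM; DMSO as negative control.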

[3] = CCTE_Harrill_HTTr_Viability_MCF7: CCTE's 6-hour Cell Viability Assessment for the High-Throughput Transcriptomics (HTTr) Platform, in MCF-7 cells cultured in DMEM + 10% fetal bovine serum, Harrill Lab (AID 2284010)
How it was run: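 Membrane integrity was scored by high-content imaging of propidium iodide dye exclusion after a 6 h exposure across an eight-point dilution series. Data were fitted bidirectionally relative to DMSO as negative control and baseline.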

[4] = CCTE_Shafer_MEA_acute_burst_number: CCTE's Neural Acute Assay for Single-Electrode Bursts, Shafer Lab (AID 2284013)
How it was run: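 Rat cortical cultures, DIV 13/15; 40 min baseline, then 40 min with compound 0.03-40 uM, 37 C. Spikes: 300-5000 Hz band-pass, threshold 8x rms noise. Readout = % change in single-electrode bursts vs baseline, loss-of-signal fit.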

[5] = CCTE_Shafer_MEA_acute_burst_duration_mean: CCTE's Neural Acute Assay for Mean Burst Duration, Shafer Lab (AID 2284014);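 note: hits are decreases in mean burst duration relative to DMSO controls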
How it was run: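 Primary rat cortical neurons on 16-electrode MEA wells, treated on DIV 13 or 15 with compound (0.03-40 uM; ≥3 wells each). 40-min baseline and 40-min exposure recordings at 37 C; percent change in mean burst duration per well versus DMSO.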

[6] = CCTE_Shafer_MEA_acute_per_burst_spike_number_mean: CCTE's Neural Acute Assay for Average Number of Spikes Per Burst, Shafer Lab (AID 2284015);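 note: hits are decreases in mean spikes per burst versus baseline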
How it was run: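 We recorded spontaneous network firing of rat cortical neurons for 40 min before and 40 min during exposure to compound at 0.03-40 uM, at 37 C. Spikes were detected adaptively at 8x rms noise, and the change in average spikes per burst was fitted against DMSO.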

[7] = CCTE_Shafer_MEA_acute_burst_percentage_std: CCTE's Neural Acute Assay for Standard Deviation of Burst Percentage, Shafer Lab (AID 2284018);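 note: fitted in the negative direction so actives lower burst percentage SD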
How it was run: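 Primary rat cortical neurons on 16-electrode MEA wells were recorded 40 min at baseline (DIV 13 or 15), then 40 min after compound (0.03-40 uM), at 37 C. Well value is SD across electrodes of spikes-in-bursts/total spikes; endpoint is percent change, DMSO-referenced.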

[8] = CCTE_Shafer_MEA_acute_per_network_burst_spike_number_mean: CCTE's Neural Acute Assay for Average Number of Spikes in a Network Burst, Shafer Lab (AID 2284019);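 for AC50: curve fitted for loss of signal so actives reduce spikes per network burst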
How it was run: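 Primary rat cortical neurons on 16-electrode MEA wells, DIV 13 or 15, 37 C; 40-min baseline then 40-min recording with compound (0.03-40 uM). Spikes per network burst (total spikes/number of bursts) expressed as percent change from baseline, DMSO reference.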

[9] = CCTE_Shafer_MEA_acute_per_network_burst_spike_number_std: CCTE's Neural Acute Assay for Standard Deviation of Number of Spikes in a Network Burst, Shafer Lab (AID 2284020);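 note: fitted for decrease in spike-number SD versus DMSO so actives lower it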
How it was run: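 Primary rat cortical neurons on 48-well MEAs (16 electrodes/well) recorded at DIV 13 or 15: 40-min baseline, then 40 min with compound (0.03-40 uM), 37 C. Value is percent change in SD of spikes per network burst, relative to DMSO.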

[10] = CCTE_Shafer_MEA_acute_per_network_burst_electrodes_number_mean: CCTE's Neural Acute Assay for Mean Number of Electrodes in a Network Burst, Shafer Lab (AID 2284021);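 note: curves fitted for decreases only so hits reduce electrodes per burst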
How it was run: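 Percent change from baseline in average electrode count per network burst, rat cortical cultures on 48-well MEAs; 40-min recordings each side of exposure, DIV 13 or 15; threshold 8x rms noise; DMSO as negative control.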

[11] = CCTE_Shafer_MEA_acute_network_burst_percentage: CCTE's Neural Acute Assay for Percentage of Network Bursts, Shafer Lab (AID 2284022);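 note: curves fitted for loss so actives lower network burst percentage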
How it was run: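 On DIV 13 or 15, at least three wells of rat cortical neurons per compound are dosed at 0.03-40 uM. Spontaneous firing is detected at 8x rms noise for 40 min before and after dosing at 37 C. The percent change in network-burst spike share is reported.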

[12] = CCTE_Shafer_MEA_acute_cross_correlation_area: CCTE's Neural Acute Assay for Area of Cross Correlation, Shafer Lab (AID 2284024);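 note: area under pooled inter-electrode spike cross-correlation near zero lag as percent change from own baseline; curves fitted for loss of cross-correlation area so actives lower synchrony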
How it was run: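 Extracellular recordings from cultured rat cortical neurons measure network synchrony as cross-correlation area; each well's post-compound value (0.03-40 uM, 40 min) is compared with its own 40 min baseline to give percent change.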

[13] = CCTE_Shafer_MEA_acute_cross_correlation_HWHM: CCTE's Neural Acute Assay for Cross Correlation at Half Width at Half Maximum, Shafer Lab (AID 2284026);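 note: percent change per well from pre-dose baseline in spike cross-correlogram half width; hits are a decrease in cross-correlogram half width relative to DMSO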
How it was run: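 Percent change in cross-correlogram half width at half maximum, narrower meaning more synchrony, was derived per well from paired 40-min recordings before and during exposure to 0.03-40 uM compound in rat cortical cultures at 37 C.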

[14] = CCTE_Shafer_MEA_acute_synchrony_index: CCTE's Neural Acute Assay for Synchrony, Shafer Lab (AID 2284027);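 note: network synchrony index of spontaneous spiking in primary rat cortical neurons on MEAs; fitted for loss of signal so actives lower synchrony relative to DMSO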
How it was run: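 Primary rat cortical neurons on 16-electrode MEA wells were recorded 40 min at baseline (DIV 13 or 15) and 40 min after compound (0.03-40 uM) at 37 C. Synchrony index (0-1) expressed as percent change from baseline, versus DMSO.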

[15] = CCTE_Harrill_HTTr_CellCount_MCF7: CCTE's Cell Proliferation Assessment for the High-Throughput Transcriptomics (HTTr) Platform, Harrill Lab (AID 2284012; active = hit-call score of the fitted dose curve at least 0.9, where 1 is the maximum;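 note: cells exposed to compound for six hours; intended direction is loss of nuclei count meaning fewer cells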)
How it was run: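 MCF-7 cells were exposed for 6 h to an eight-point dilution series; Hoechst-labeled nuclei were counted by high content imaging. Curves were fitted bidirectionally against DMSO as negative control and baseline, with signal loss indicating reduced cell count.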

[16] = target: Estrogen receptor (Homo sapiens) (UniProt P03372); experiment: CCTE_Deisenroth_AIME_96WELL_LUC_Active: CCTE's 96-well Estrogen Receptor Transactivation Assay with AIME metabolic competence (ERTA luciferase; metabolism positive), Deisenroth Lab (AID 2284023; active = hit-call score of the fitted dose curve at least 0.9, where 1 is the maximum)
Sequence of Estrogen receptor (Homo sapiens) (P03372 whole entry, looked up): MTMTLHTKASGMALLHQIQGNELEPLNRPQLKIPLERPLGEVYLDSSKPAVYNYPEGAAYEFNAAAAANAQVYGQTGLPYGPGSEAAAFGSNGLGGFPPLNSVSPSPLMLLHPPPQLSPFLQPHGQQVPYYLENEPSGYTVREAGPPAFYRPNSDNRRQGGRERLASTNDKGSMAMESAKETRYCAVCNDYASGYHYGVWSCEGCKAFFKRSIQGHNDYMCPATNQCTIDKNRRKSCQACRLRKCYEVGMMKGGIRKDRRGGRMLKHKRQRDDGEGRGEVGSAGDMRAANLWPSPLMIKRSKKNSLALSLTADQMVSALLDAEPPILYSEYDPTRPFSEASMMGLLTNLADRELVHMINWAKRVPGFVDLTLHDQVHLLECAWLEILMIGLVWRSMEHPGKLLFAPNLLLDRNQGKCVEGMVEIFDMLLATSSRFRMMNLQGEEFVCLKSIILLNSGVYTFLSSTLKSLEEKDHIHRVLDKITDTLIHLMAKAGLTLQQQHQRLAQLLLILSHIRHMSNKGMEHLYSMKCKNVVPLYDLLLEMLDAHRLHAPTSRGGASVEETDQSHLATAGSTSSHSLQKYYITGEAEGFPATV
How it was run: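 Chemicals pre-incubated 2 h with alginate-immobilized phenobarbital/beta-naphthoflavone-induced male Sprague Dawley rat liver S9, then medium transferred to VM7Luc4E2 cells for 24 h luciferase read-out. 10-point series 0.002 - 200 uM; fitted relative to 17beta-estradiol.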

[17] = target: Estrogen receptor (Homo sapiens) (UniProt P03372); experiment: CCTE_Deisenroth_AIME_96WELL_LUC_Inactive: CCTE's 96-well Estrogen Receptor Transactivation Assay without AIME metabolic competence (ERTA luciferase; metabolism negative), Deisenroth Lab (AID 2284025; active = hit-call score of the fitted dose curve at least 0.9, where 1 is the maximum)
How it was run: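 VM7Luc4E2 breast cells, luciferase read 24 h after dosing with medium pre-incubated 2 h on alginate-water lids (metabolism negative). 10-point series 0.002–200 uM, single technical replicate, n≥4; fit relative to 17beta-estradiol.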

Measured: AC50

CSC(=O)c1cccc2nnsc12
inactive: [1] | [2] | [3] | [4] | [5] | [6] | [7] | [8] | [9] | [10] | [11] | [12] | [13] | [14]

COc1c(Cl)ccc(Cl)c1C(=O)O
inactive: [3]

N#CSCSc1nc2ccccc2s1
inactive: [1] | [2] | [3] | [15] | [4] | [5] | [12]
active: [6] 20 µM | [7] 32.7 µM | [8] 11.6 µM | [9] 20 µM | [10] 27.2 µM | [11] 37.2 µM | [13] 23.9 µM | [14] 28.6 µM

CC1(C)C(C=C(Cl)Cl)C1C(=O)OCc1cccc(Oc2ccccc2)c1 (stereo not given)
active: [10] 6 µM | [11] 20 µM | [16] 65.9 µM | [17] 75.6 µM | [14] 34.7 µM
inactive: [1] | [2] | [3] | [4] | [5] | [7] | [8] | [9] | [12] | [13]
